The OligoGym collection

target: ZNF135; experiment: pooled miR-30 sensor sort-seq; sequence = guide strand; details: shRNA
Note: reference of the scale not given here.

| Sequence | sensor-assay potency score (higher = more potent) |
| --- | --- |
| TGTTCGATAAGTGCTGAGCTGT | -0.66 |
| TTTCTCATGTGTATGATTGGGT | 0.467 |
| TTGCTTTAGAACTGACAGTTTG | -1.45 |
| TTAAGCATTCGTGACATTCATA | -1.02 |
| ATGAATATCAGAGTCAACCTGC | 0.469 |

target: ZNF146; experiment: as above; details: shRNA

| Sequence | sensor-assay potency score (higher = more potent) |
| --- | --- |
| TTCCACAAACATTGCATTCGTA | 0.428 |
| TTTTATGAGGTACTTCTTCTGG | -0.457 |
| TCCACAAACATTGCATTCGTAA | -1.11 |
| TTTCTAATGAAAGCTTTCCCAC | -1.05 |
| ATGTTTAATGACATACTGCTTT | -0.84 |
| TTTATGAGGTACTTCTTCTGGC | 0.438 |
| TTGGATTTGCCACTGAAGGTTT | -0.469 |
| TTGAGAACTGAGAGAAAGCTTT | -0.35 |
| TTTATCACCTGAATGAATCCTC | 0.519 |
| TTAAAGTTAACCTCATTCGTGG | 0.427 |
| TTACATTCGAAAAGCTTCTCGC | -0.0579 |
| TTAACCTCATTCGTGGTGCTTT | -0.543 |

target: ZNF160; experiment: as above; details: shRNA

| Sequence | sensor-assay potency score (higher = more potent) |
| --- | --- |
| TTGATCTCTTTTACCTTCTTTC | -0.844 |
| TTCTGTACTGCTCTTCTCTTTT | -0.536 |
| TTTCTTGCTATTTTCACACAGC | -0.0844 |
| TGAATTTTGAGTGAAAACCTTG | -0.306 |
| TGTCTTTCCAACACCACTGTGT | 0.215 |
| TTTTGAGTGAAGCTCTTGCCAC | -0.929 |
| TAAACAACAGGTATTGCTCTTT | 0.3 |
| TTACCTATTACTCTCCTCCCAC | -0.496 |
| TAGGCTTGAACGAACACTGAAG | -0.806 |
| TTCTATGTCTCTTCTGTCGCGT | 0.15 |
| TCTATGTCTCTTCTGTCGCGTT | -0.213 |
| TATGTTTACATGATGTCTCTTG | 0.273 |

target: ZNF169; experiment: as above; details: shRNA

| Sequence | sensor-assay potency score (higher = more potent) |
| --- | --- |
| TTTTTCACTAGAGCATCTTGGA | 0.14 |
| TAGAAGGAGGGCTATCTTCTGG | -0.694 |
| TTTCACTAGAGCATCTTGGAGC | -0.176 |
| TATTGTCTGAGGAGCTGCGAGC | -1.19 |
| TAAGGTGTGACTTCTGGCCAAG | -0.969 |
| ATATTGTCTGAGGAGCTGCGAG | -1.34 |
| TTTCTTAATGAGCTGTCGGGGC | -0.62 |
| TTCGTCGCCTTGCTCCAGCTGT | -0.551 |
| TTGATAAGGTCTGATCTCTGGC | 0.151 |
| TAGCGCATATTGTCTGAGGAGC | -1.15 |
| TAGAGCATCTTGGAGCTTCTAG | -0.619 |
